Laboratory results: PubChem BioAssay (Tox21)
Inconclusive results are not listed. Some compounds were tested as several samples or in several runs, with calls that do not always agree. Active and inactive are the calls of the source. Unless noted, the call rests on the fitted dose curve; in most records, active means well fitted curve in the direction sought with a large enough effect in the repeat runs; inconclusive means weak or mixed curves; inactive means no such curve, though single readings can be large; an effect the other way counts as inactive or inconclusive.

Assays:
[1] = qHTS assay to identify small molecule agonists of the estrogen receptor alpha (ER-alpha) signaling pathway in the presence of an antagonist - cell viability counter screen (AID 1259386);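 further: series mostly up to about 92 µM; cells exposed to compounds for 22 h at 37 °C before the viability read; nearly all actives have a fitted effect of over 30% in size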
Procedure, shortened: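 ICI-182,780 at 10.0nM final accompanies the compound titration (15 concentrations, 22hr, 37C) on VM7Luc4E2 cells. The CellTiter-Fluor fluorescence readout runs in the same wells as the luciferase assay.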

[2] = target: Progesterone receptor (Homo sapiens) (UniProt P06401); test: qHTS assay to identify small molecule agonists of the progesterone receptor (PR) signaling pathway (AID 1346784; calls by dose curve; further: nearly all actives have a fitted effect of over 30% in size)
Sequence of Progesterone receptor (Homo sapiens) (P06401 whole entry, looked up): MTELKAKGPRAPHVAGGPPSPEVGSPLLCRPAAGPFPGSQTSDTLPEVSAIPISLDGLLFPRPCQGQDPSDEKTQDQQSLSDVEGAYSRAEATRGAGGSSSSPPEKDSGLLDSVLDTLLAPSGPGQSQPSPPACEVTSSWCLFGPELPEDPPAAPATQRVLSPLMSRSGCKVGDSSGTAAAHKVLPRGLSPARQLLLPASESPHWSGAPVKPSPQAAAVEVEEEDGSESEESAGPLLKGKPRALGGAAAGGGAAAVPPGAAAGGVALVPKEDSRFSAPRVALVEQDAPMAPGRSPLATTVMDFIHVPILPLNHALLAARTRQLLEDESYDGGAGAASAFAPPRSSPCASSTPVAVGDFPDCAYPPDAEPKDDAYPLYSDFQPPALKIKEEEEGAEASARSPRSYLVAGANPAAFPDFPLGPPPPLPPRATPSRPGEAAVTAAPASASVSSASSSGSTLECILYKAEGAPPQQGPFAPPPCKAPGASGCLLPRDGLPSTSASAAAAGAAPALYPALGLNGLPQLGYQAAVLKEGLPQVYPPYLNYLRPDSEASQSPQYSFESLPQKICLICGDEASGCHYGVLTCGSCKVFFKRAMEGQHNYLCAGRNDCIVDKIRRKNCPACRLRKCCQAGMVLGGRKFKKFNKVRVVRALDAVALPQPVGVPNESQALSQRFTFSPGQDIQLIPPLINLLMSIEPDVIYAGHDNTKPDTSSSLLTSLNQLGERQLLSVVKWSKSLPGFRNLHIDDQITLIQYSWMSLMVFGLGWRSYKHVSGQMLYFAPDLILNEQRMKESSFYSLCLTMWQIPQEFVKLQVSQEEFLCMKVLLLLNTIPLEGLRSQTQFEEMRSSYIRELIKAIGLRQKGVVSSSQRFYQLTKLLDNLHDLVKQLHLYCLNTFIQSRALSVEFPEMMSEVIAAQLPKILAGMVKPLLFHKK
Procedure, shortened: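 Using charcoal-stripped serum (2%) to limit endogenous steroids, PR-UAS-bla HEK 293T cells received compounds for 16 hr at 37C after 6 hr plating; beta-lactamase FRET fluorescence was recorded following 2 hr substrate loading at room temperature.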

[3] = target: Progesterone receptor (Homo sapiens) (UniProt P06401); test: qHTS assay to identify small molecule antagonists of the progesterone receptor (PR) signaling pathway (AID 1346795; active means well fitted inhibition curve with a large enough effect in the signal ratio in the repeat runs, not every such curve was filed as active; the % refers to the signal ratio; further: potency means the concentration at half of the fitted maximal effect)
Procedure, shortened: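 Inhibition of R5020-induced (1 nM final) beta-lactamase reporter signal in PR-UAS-bla HEK293T cells was scored by FRET fluorescence after overnight (16 hr) compound treatment.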

[4] = qHTS assay to identify small molecule agonists of the progesterone receptor (PR) signaling pathway - cell viability counter screen (AID 1346799; calls by dose curve; further: nearly all actives have a fitted effect of over 45% in size)
Procedure, shortened: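 Cytotoxicity in PR-bla HEK293T cells: 16 h compound, 37C; CellTiter-Glo added post-FRET read; luminescence after 30 min RT.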

[5] = qHTS assay to identify small molecule antagonists of the TGF-beta/Smad signaling pathway - cell viability counter screen (AID 1346824); further: nearly all actives have a fitted effect of over 50% in size
Procedure, shortened: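 Cytotoxicity counter-screen run in the same wells as the beta-lactamase Smad reporter read: CellTiter-Glo luminescence after 30 min at room temperature. HEK 293T SBE-bla cells had 5 hr compound exposure at 37 C with TGF-beta1 (0.25 ng/mL stock).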

[6] = qHTS assay to identify small molecule agonists of the TGF-beta/Smad signaling pathway - cell viability counter screen (AID 1346829); further: top concentration of the series differs between compounds; nearly all actives have a fitted effect of over 45% in size
Procedure, shortened: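 Compound-treated SBE-bla HEK 293T cells (5 hr, 37 C) were assessed for viability with CellTiter-Glo in parallel with the reporter read.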

[7] = qHTS assay to identify small molecule agonists of the TGF-beta/Smad signaling pathway (AID 1346859; active means well fitted activation curve with a large enough effect in the signal ratio in the repeat runs, not every such curve was filed as active; the % refers to the signal ratio; further: series mostly up to about 77 µM)
Procedure, shortened: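 Stable Smad binding element-beta-lactamase HEK 293T cells; 5 hr compound exposure at 37 C under 5% CO2; 2 hr room-temperature substrate step; fluorescence excited at 405 nm, collected at 460 nm and 530 nm.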

[8] = target: Thyrotropin-releasing hormone receptor (Homo sapiens) (UniProt P34981); test: qHTS assay to identify small molecule antagonists of the thyrotropin-releasing hormone receptor (TRHR) signaling pathway (AID 1346877; active means well fitted inhibition curve with a large enough effect in the repeat runs, not every such curve was filed as active; further: series mostly up to about 51 µM)
Sequence of Thyrotropin-releasing hormone receptor (Homo sapiens) (P34981 whole entry, looked up): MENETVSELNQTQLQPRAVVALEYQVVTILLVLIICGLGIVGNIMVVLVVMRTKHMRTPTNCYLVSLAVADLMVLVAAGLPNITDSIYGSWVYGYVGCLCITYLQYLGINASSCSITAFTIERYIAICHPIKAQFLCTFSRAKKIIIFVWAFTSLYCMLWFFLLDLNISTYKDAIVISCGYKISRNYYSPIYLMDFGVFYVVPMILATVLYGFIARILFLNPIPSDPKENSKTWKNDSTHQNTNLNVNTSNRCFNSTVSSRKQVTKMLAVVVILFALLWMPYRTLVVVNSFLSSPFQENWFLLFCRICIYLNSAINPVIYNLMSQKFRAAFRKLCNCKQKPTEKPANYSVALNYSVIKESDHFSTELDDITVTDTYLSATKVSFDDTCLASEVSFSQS
Procedure, shortened: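 Screening used HEK293 cells engineered with TRHR, with a brief 5 min room-temperature compound exposure preceding addition of TRH to 1 nM. The read-out was kinetic calcium-dye fluorescence, concentration-response from 15 doses in triplicate.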

[9] = target: Thyrotropin-releasing hormone receptor (Homo sapiens) (UniProt P34981); test: qHTS assay to identify small molecule agonists of the thyrotropin-releasing hormone receptor (TRHR) signaling pathway (AID 1346891; calls by dose curve;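 further: HEK293 cells expressing TRHR with calcium dye readout; series mostly up to about 58 µM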)
Procedure, shortened: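 In 1536-format, 1500 TRHR-Hek293 cells per well grew 18 h, took up calcium dye for 2 h at 37 °C, received compound, and were read kinetically; 15-point titrations, triplicates.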

[10] = Caspase-3/7 induction in HepG2 cells by small molecules, qHTS assay (AID 1346978); further: nearly all actives have a fitted effect of over 15% in size
Procedure, shortened: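 Caspase-3/7 induction was measured by Caspase-Glo 3/7 luminescence (30 min, room temperature) after a 17 hr compound exposure of wild-type HepG2 cells seeded at 2,000 per well and pre-incubated 5 hr.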

[11] = Caspase-3/7 induction in CHO-K1 cells by small molecules, qHTS cell viability counter screen (AID 1346979); further: nearly all actives have a fitted effect of over 35% in size; further: potency means the concentration at half of the fitted maximal effect
Procedure, shortened: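 To flag cytotoxic compounds, treated CHO-K1 wild-type cells were given CellTiter-Fluor at 16hr and read fluorescently after 1hr at 37C; the caspase-3/7 luminescence was measured in these same wells.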

[12] = Caspase-3/7 induction in CHO-K1 cells by small molecules, qHTS assay (AID 1346980); further: nearly all actives have a fitted effect of over 15% in size
Procedure, shortened: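 Luminescent Caspase-Glo 3/7 read (30min, room temperature) quantified apoptosis induction. Cells were wild-type CHO-K1, treated with compound for 17hr at 37 C and 5% CO2.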

[13] = Caspase-3/7 induction in HepG2 cells by small molecules, qHTS cell viability counter screen (AID 1346981); further: series mostly up to about 92 µM; nearly all actives have a fitted effect of over 30% in size
Procedure, shortened: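 Multiplexed with the caspase-3/7 assay: HepG2 cells, 16 hr compound treatment, CellTiter-Fluor viability detection by fluorescence.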

[14] = target: Nuclear receptor subfamily 1 group I member 2 (Homo sapiens) (UniProt O75469); test: Human pregnane X receptor (PXR) small molecule agonists, qHTS assay (AID 1346982); further: nearly all actives have a fitted effect of over 35% in size; further: potency means the concentration at half of the fitted maximal effect
Sequence of Nuclear receptor subfamily 1 group I member 2 (Homo sapiens) (O75469 whole entry, looked up): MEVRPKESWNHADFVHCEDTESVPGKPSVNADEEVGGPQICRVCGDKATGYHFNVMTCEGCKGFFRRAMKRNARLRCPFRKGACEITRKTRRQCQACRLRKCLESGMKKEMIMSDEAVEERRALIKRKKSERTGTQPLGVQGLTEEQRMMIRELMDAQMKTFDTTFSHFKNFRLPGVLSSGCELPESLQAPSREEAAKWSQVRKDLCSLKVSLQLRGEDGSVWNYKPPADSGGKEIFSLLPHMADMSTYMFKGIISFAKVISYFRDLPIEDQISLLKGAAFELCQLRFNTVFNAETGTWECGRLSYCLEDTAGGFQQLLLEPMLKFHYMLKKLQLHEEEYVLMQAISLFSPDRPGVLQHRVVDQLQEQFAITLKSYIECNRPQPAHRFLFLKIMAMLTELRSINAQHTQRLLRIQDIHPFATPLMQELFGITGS
Procedure, shortened: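 We seeded PXR-Luc HepG2 cells in assay medium containing 5% charcoal-stripped FBS, added compounds 5 hr later, incubated 24 hr, and read luminescence with ONE-Glo reagent.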

[15] = Human pregnane X receptor (PXR) small molecule agonists, qHTS cell viability counter screen (AID 1346977); further: nearly all actives have a fitted effect of over 50% in size
Procedure, shortened: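 Readout is CellTiter-Fluor fluorescence from PXR-Luc HepG2 cells. Plated cells rested 5hr, then were treated with compounds for 24hr at 37C and 5% CO2, with reagent present during the last hour.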

[16] = target: Cytochrome P450 2D6 (Homo sapiens) (UniProt P10635); test: Cytochrome P450 Family 2 Subfamily D Member 6 (CYP2D6) small molecule antagonists: luciferase reporter qHTS assay (AID 1671196); further: nearly all actives have a fitted effect of over 50% in size; further: potency means the concentration at half of the fitted maximal effect; on activity change, negative = inhibition: series mostly up to about 120 µM
Sequence of Cytochrome P450 2D6 (Homo sapiens) (P10635 whole entry, looked up): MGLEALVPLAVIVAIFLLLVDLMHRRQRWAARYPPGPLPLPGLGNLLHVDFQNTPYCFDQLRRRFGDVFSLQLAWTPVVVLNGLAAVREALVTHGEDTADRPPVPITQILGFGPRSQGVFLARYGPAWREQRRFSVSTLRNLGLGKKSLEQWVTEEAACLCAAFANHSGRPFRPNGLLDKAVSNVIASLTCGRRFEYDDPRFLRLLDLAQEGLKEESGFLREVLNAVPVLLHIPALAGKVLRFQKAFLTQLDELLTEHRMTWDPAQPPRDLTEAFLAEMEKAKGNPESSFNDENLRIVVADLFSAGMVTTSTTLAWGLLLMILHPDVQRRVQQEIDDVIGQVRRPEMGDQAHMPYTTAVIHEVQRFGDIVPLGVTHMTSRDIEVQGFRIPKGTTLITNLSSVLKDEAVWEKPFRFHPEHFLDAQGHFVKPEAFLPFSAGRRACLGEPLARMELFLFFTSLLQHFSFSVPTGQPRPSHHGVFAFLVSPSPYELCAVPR
Procedure, shortened: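 Luminescence (RLU), read 20 min after detection reagent, indicated CYP2D6 conversion of proluciferin to luciferin during a 1 h NADPH-dependent reaction at room temperature.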

[17] = target: Nuclear receptor subfamily 1 group I member 2 (Homo sapiens) (UniProt O75469); test: CYP3A4 induction through human pregnane X receptor (PXR) by small molecules, qHTS assay (AID 1346984); further: nearly all actives have a fitted effect of over 40% in size
Procedure, shortened: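 qHTS, concentration-response format: HepG2 DPX-2 line, PXR/CYP3A4-luc. Exposure 24 h, 37C. Substrate Luciferin-IPA 3uM final, 3 h. Detection One-Glo, 30 min RT.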

[18] = target: Nuclear receptor subfamily 1 group I member 2 (Homo sapiens) (UniProt O75469); test: Human pregnane X receptor (PXR) activation by small molecules, qHTS assay (AID 1346985); further: nearly all actives have a fitted effect of over 40% in size
Procedure, shortened: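 DPX-2 cells (HepG2 co-transfected with a PXR response element and a CYP3A4-promoter luciferase construct) were seeded at 2,000 per well, rested 5 hr at 37C, then exposed to DMSO-dissolved compounds for 24 hr. Activation was read as luciferase luminescence.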

[19] = qHTS assay to identify small molecule antagonists of the progesterone receptor (PR) signaling pathway - cell viability counter screen (AID 1346798); further: series mostly up to about 92 µM; nearly all actives have a fitted effect of over 50% in size
Procedure, shortened: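 ATP content as viability readout: CellTiter-Glo luminescence, 30 min room temperature, in PR-UAS-bla HEK293T cells after 16 hr compound/R5020 treatment at 37C and 5% CO2.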
On the % scale 0 is the no-effect control and ±100 the full control effect.

CCO[C@@H]1O[C@H](C(COCc2ccccc2)OCc2ccccc2)[C@H](OCc2ccccc2)[C@H]1O (stereo partly specified)
active: Potency [3] 26.6 µM | Potency [11] 29.8 µM
inactive: Potency [1] | Potency [2] | Potency [4] | Potency [5] | Potency [6] | Potency [7] | Potency [8] | outcome [9] | Potency [10] | Potency [12]

CCCCCCCC
inactive: Potency [1] | Potency [2] | Potency [3] | Potency [4] | Potency [6] | Potency [7] | Potency [8] | outcome [9] | Potency [10] | Potency [11] | Potency [12] | Potency [13] | Potency [14]

CCCCCC(C)OC(=O)COc1ccc(Cl)c2cccnc12 (stereo unspecified)
active: Potency [3] 54.5 µM | Potency [14] 24.3 µM
inactive: Potency [1] | Potency [2] | Potency [4] | Potency [5] | Potency [6] | Potency [7] | Potency [8] | Potency [15] | Potency [10] | Potency [12] | Potency [13] | Potency [16]

C[C@@H](O)[C@H](N)C(=O)O
inactive: activity change, negative = cytotoxicity [1] 2.14% [at 19 µM] | activation [2] 0.125% [at 19 µM] | activity change, negative = inhibition [3] 8.03% [at 18.9 µM] | activity change, negative = cytotoxicity [4] -6.31% [at 19 µM] | viability change, negative = cytotoxic [5] 4.73% [at 15.8 µM] | activity change, negative = cytotoxicity [6] 1.96% [at 15.8 µM] | activation [7] 0.576% [at 15.8 µM] | activity, negative = inhibition [8] 12.1% [at 10.5 µM] | activity change, negative = cytotoxicity [15] 14% [at 19 µM] | caspase activation [10] -1.24% [at 19 µM] | caspase-3/7 activation [12] -0.26% [at 19 µM] | activity change, negative = cytotoxicity [13] -2.32% [at 19 µM] | activation [14] -12.7% [at 19 µM] | Potency [17] | Potency [18] | activity change, negative = inhibition [16] -2.59% [at 23.6 µM]

Cc1nc2n(c(=O)c1CCN1CCC(c3noc4cc(F)ccc34)CC1)CCCC2
active: Potency [16] 2.19 µM
inactive: Potency [1] | Potency [2] | Potency [3] | Potency [4] | Potency [5] | Potency [6] | Potency [7] | Potency [8] | Potency [15] | Potency [10] | Potency [11] | Potency [12] | Potency [13] | Potency [14]

OC/C=C/CO
active: Potency [16] 17.8 µM
inactive: Potency [1] | Potency [2] | Potency [3] | Potency [19] | Potency [5] | Potency [6] | Potency [7] | Potency [8] | Potency [10] | Potency [12] | Potency [13] | Potency [14]

C=Cc1cccc(C)c1
39.5 µM (active) and inactive: Potency [16]
60.5 µM (active) and inactive: Potency [11]
inactive: Potency [1] | Potency [2] | Potency [3] | Potency [19] | Potency [4] | Potency [6] | Potency [7] | Potency [10] | Potency [12] | Potency [13] | Potency [14]
